# Source: PubChem BioAssay (National Center for Advancing Translational Sciences (NCATS))
# HEK cytotox: kills HEK 293 cells | HEK 293 viability, ATP luminescence (CellTiter-Glo), 48-72 h | Potency, µM (top dose mostly 115 µM), hits mostly inhibitors | 94,000 compounds, 6.6% hits | AID 1345083; also: nearly all actives have a fitted effect of over 60% in size
#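 ATP-coupled CellTiter-Glo luminescence served as viability read-out, recorded 10 min after reagent addition at room temperature. HEK 293 cells, 250 cells/well, had been incubated with pintool-transferred compound for 48 or 72 hr at 37 degree Celsius.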
# HEK293 viab: cell viability loss counter-screen | HEK-293-SNCA-luc viability, GF-AFC fluorescence, 24 h | 150,000 compounds, 0.12% hits | Potency, µM (highest dose often 57.1 µM), hits mostly cytotoxic; also: nearly all actives have a fitted effect of over 30% in size
#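 Cytotoxicity counterscreen: after 24 h compound treatment of genome-edited SNCA-luciferase HEK-293 cells, live-cell protease substrate GF-AFC read by fluorescence after 30 min; activity scaled between DMSO (0%) and medium-only (-100%), curves Hill-fitted.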
# FLuc inh: Photinus pyralis luciferase inhibition | P08659 | purified P. pyralis luciferase, luminescence, biochemical | Potency, µM (series often up to 115 µM), actives largely listed as inhibitors | 76,000 compounds, 2.5% hits | AID 1347043; also: nearly all actives have a fitted effect of over 65% in size
#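 Luminescence read by CCD imager after adding enzyme (10nM final) to wells holding compound, titrated in qHTS. Substrates 10uM each D-luciferin and ATP; buffer 50mM Tris acetate pH 7.5, 10mM Mg acetate, Tween-20, BSA.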
# SNCA expr inh: inhibitors of alpha-synuclein (SNCA) gene expression; HEK-293 SNCA-luciferase knock-in, luminescence, 24 h; Potency, µM (top dose mostly 57.2 µM), most hits filed as inhibitors; 140,000 compounds, 0.17% hits; also: nearly all actives have a fitted effect of over 45% in size
# hNpr1 antagonist: antagonists of human natriuretic peptide receptor Npr1. P16066. HEK293 hNpr1 GloSensor cGMP, ANP-stimulated luminescence. Potency, µM (titrated, usually from 46.3 µM), usual class: inhibitors. 76,000 compounds, 1.6% hits. AID 1347048; calls by dose curve; also: nearly all actives have a fitted effect of over 60% in size
#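 HEK293 cells stably expressing human Npr1 and cGMP GloSensor pGS-40F, loaded 2 h with 2% GloSensor reagent, given compound 30 min at room temperature. Luminescence read before and 20 min after 0.1 nM hNppA.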
# 3T3 cytotox: cytotoxic compounds in NIH 3T3 cells. NIH 3T3 viability, CellTiter-Glo ATP luminescence, 48-72 h. Potency, µM (titrated, usually from 96.7 µM), actives largely listed as inhibitors. 94,000 compounds, 4.3% hits; also: nearly all actives have a fitted effect of over 55% in size
#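 ATP-dependent luminescence (CellTiter-Glo) served as the viability signal for NIH 3T3 cells treated with compound for 48 or 72 hr at 37 °C.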
# Npr1 antag conf: hNpr1 antagonism, confirmation assay; Potency, µM (series often up to 57.6 µM), most hits filed as inhibitors; shares compounds with hNpr1 antagonist; 1,400 compounds, 76% hits; HEK293 hNpr1 cGMP GloSensor luminescence, ANP-stimulated; calls by dose curve; also: nearly all actives have a fitted effect of over 70% in size
# NPR2 antag: hNpr2 antagonism, selectivity versus Npr1 | shares compounds with hNpr1 antagonist | HEK293 hNpr2 GloSensor cGMP luminescence, CNP-stimulated | Potency, µM (titrated, usually from 57.6 µM), usual class: inhibitors | 1,400 compounds, 67% hits | AID 1347046; calls by dose curve; also: nearly all actives have a fitted effect of over 70% in size
# FLuc counter: FLuc enzyme inhibition, Npr1 counter-screen; shares compounds with hNpr1 antagonist; Potency, µM (doses to about 57.6 µM), usual class: inhibitors; 1,400 compounds, 0.7% hits; AID 1347047; purified FLuc enzyme, luminescence, Km substrate
# GloSensor cGMP: control cell line activity, Npr1 antagonist counter-screen. shares compounds with hNpr1 antagonist. HEK293 GloSensor cGMP, SNP-stimulated, luminescence. Potency, µM (series often up to 57.6 µM), most hits filed as inhibitors. 1,400 compounds, 69% hits; calls by dose curve; also: nearly all actives have a fitted effect of over 70% in size
# Numbers stand for hits; 0 = inactive; ? = inconclusive; - = no result given; [ ] = another dose, or the depositor's remark. Only some compounds are listed: those with a hit (about 7.4% of all), similar ones and a draw of the others. Unless noted, calls follow the shape of the dose curve; as a rule, active = well fitted curve in the direction sought with a large enough effect; inconclusive = small, poorly fitted or top-dose-only effect, or another doubt; inactive = no such curve, though single readings can be large; an effect the other way counts as inactive or inconclusive.
SMILES,HEK cytotox,HEK293 viab,FLuc inh,SNCA expr inh,hNpr1 antagonist,3T3 cytotox,Npr1 antag conf,NPR2 antag,FLuc counter,GloSensor cGMP
Cc1c(C(=O)N(C)Cc2cc(-c3cccnc3)no2)oc2c(F)cccc12,?,0,0,0,?,?,?,0,0,0
O=C(CCC1CC1)N1CCC(c2cc(Cc3ccccc3)[nH]n2)CC1,?,0,0,0,0,?,0,0,0,0
Cc1noc(C)c1CCC(=O)NC1CCCc2c1[nH]c1c(Cl)cccc21 (stereo not given),?,0,0,0,0,35µM,?,?,0,?
CCCn1c(=O)sc2cc(NC(=O)c3ccccc3OCC)ccc21,-,0,-,0,-,-,-,-,-,-
C1=C(c2nc(-c3ccc(N4CCOCC4)cc3)cc3c2ccn3Cc2cccnc2)CCOC1,?,0,0,0,0,?,-,-,-,-
O=C(NCc1cccnc1)c1cnc2n[nH]c(-c3ccccc3)c2n1,-,-,-,-,-,-,25µM,13µM,0,0
COc1ccc(-c2noc(CC3CCN(C(=O)c4ccc(OC)cc4OC)CC3)n2)cc1,?,0,0,0,2.8µM,?,3.1µM,4.8µM,0,3.1µM
CCc1nncn1C1CCN(S(=O)(=O)c2cccc(OC)c2)CC1,0,0,0,?,0,0,-,-,-,-
COCC(=O)Nc1ccc(-n2ccnc2-c2ccc(O)c(OC)c2)cc1C,?,0,0,?,0,0,-,-,-,-
CC1=NS(=O)(=O)N(C)C=C1C(=O)OCc1nc(-c2ccc(OC(F)(F)F)cc2)no1,40µM,0,0,0,10µM,?,15µM,14µM,0,12µM
CCOC(=O)C1CCN(C(=O)c2cc(-c3ccsc3)nc3c2cnn3C)CC1,?,0,-,0,-,?,-,-,-,-
CC(=O)NCCC1CCN(C(=O)Nc2ccccc2F)CC1,0,0,0,0,0,0,-,-,-,-
O=C(c1cccnc1)N1CC(CNc2ccccc2)C2(C1)CN(c1ccccc1)C2 (stereo not given),?,0,0,0,0,?,-,-,-,-
CC1=C(C(=O)OC(C)C)C(c2ccccc2Cl)N2C(CC(=O)N3CCOCC3)=CSC2=N1 (stereo not given),?,0,0,0,14µM,0,?,?,0,?
COc1ccc(-c2noc(CC3CCN(C(=O)COc4ccc(C)cc4)CC3)n2)cc1,?,0,0,0,6.31µM,?,7.69µM,8.62µM,0,8.62µM
CN(C(=O)C1(c2ccc(Cl)cc2)CCOCC1)C1CCc2ccccc21 (stereo not given),?,0,-,0,-,?,19µM,9.7µM,0,0
Cc1cccc(CC(=O)N2CCCN(c3cc(-c4ccc(Br)cc4)[nH]n3)CC2)c1,?,0,0,0,?,32µM,?,24µM,0,24µM
Cc1ccc(NC(=O)N2CCC3(CC2)CC(Cc2nc(-c4ccccc4)no2)CCO3)cc1C (stereo not given),?,0,0,0,10µM,?,12µM,15µM,0,12µM
COCCOC1CCOC2(CCN(S(=O)(=O)c3ccc(F)cc3)CC2)C1 (stereo not given),0,0[12.5 µM],0,0,0,0,-,-,-,-
CN(C/C=C/c1ccccc1)c1cc(C2CC(O)C2)nc(N)n1 (stereo not given),?,?,0,?,13µM,0,22µM,17µM,0,24µM
Cc1ccccc1C(=O)N1CCC(n2cc(-c3nc(-c4ccccc4)no3)nn2)CC1,?,0,0,0,0,0,-,-,-,-
Cc1ccccc1S(=O)(=O)N1CCCC(CCC(=O)NC2CCCCCC2)C1 (stereo not given),?,0,0,?,?,?,-,-,-,-
CC1=C[C@@H](CNC(=O)c2ccccn2)[C@H](C(C)C)C[C@H]1Cc1nnc(-c2ccncc2)o1,22.4µM,0,0,0,14.1µM,?,17.7µM,22.2µM,0,17.7µM
CCCc1noc(-c2cn(C3CCN(C(=O)c4ccc(C#N)cc4)CC3)nn2)n1,0,0,0,?,0,?,-,-,-,-
COc1ccc(Nc2ccnc(N3CCN(C(=O)Nc4ccc(Cl)cc4)CC3)n2)cc1,?,?,-,?,-,0,-,-,-,-
SMILES,HEK cytotox,HEK293 viab,FLuc inh,SNCA expr inh,hNpr1 antagonist,3T3 cytotox,Npr1 antag conf,NPR2 antag,FLuc counter,GloSensor cGMP
COc1cc(C(=O)N2CCC(O)(c3ccc(C)cn3)CC2)cc(OC)c1OC,0,0,0,0,0,0,-,-,-,-
COC[C@@H]1[C@H](C(=O)NCCn2ccnc2C)CCCN1Cc1ccccc1,0,0,-,0,-,0,-,-,-,-
CN(Cc1noc(C2CCCC2)n1)c1cc(C2CC(O)C2)ncn1 (stereo not given),0,0,0,0,?,?,22µM,?,0,22µM
O=C(Cc1ccc(Br)cc1)N1CCCN(c2cc(-c3ccc(F)cc3)[nH]n2)CC1,?,?,0,0,?,?,?,?,0,27µM
CCN(CC)Cc1cnc2c(C(=O)NC3CCCN(C(C)=O)C3)cnn2c1 (stereo not given),0,0,0,0,0,0,-,-,-,-
COc1ccc(C(=O)N[C@H]2C[C@H]3C(=O)NC[C@@H](CCC(=O)N4CCc5ccccc54)N3C2)cc1,0,0,0,0,0,0,-,-,-,-
COc1ccc(NC(=O)C2(C)COCc3cnc(Nc4ccccc4)nc32)cn1 (stereo not given),?,0,0,0,0,?,-,-,-,-
COc1ccc(OC)c(NC(=O)c2cc(-c3ccc(Cl)s3)nc3ccccc23)c1,-,0,-,0,-,-,-,-,-,-
CC1=C(C(=O)OC(C)C)C(c2ccccc2Cl)N2C(CC(=O)N3CCCC3)=CSC2=N1 (stereo not given),?,0,0,0,13µM,0,24µM,22µM,0,?
Nc1ncccc1CN1CCC2(CC1)COCCN2C(=O)OCc1ccccc1,?,0,0,0,7.9µM,?,11µM,11µM,0,11µM
Cc1cccc(CNC(=O)c2csc(N3CCN(c4ccccc4)CC3)n2)c1,40µM,0,0,0,13µM,?,24µM,24µM,0,22µM
CN(C)C(=O)c1cc2c(s1)CCC(C(=O)N1CCN(c3cccc(Cl)c3)CC1)C2 (stereo not given),?,0,0,0,?,?,22µM,19µM,0,15µM
